A selection: hits, their analogues and other compounds. The true share with any hit is near 3.1%.
TSHR antag – Antagonists of the Thyroid Stimulating Hormone Receptor: HTS campaign | TSHR-expressing cells, TSH-stimulated cAMP HTRF, 2 h; hits give low values | activity change, negative = inhibition, % at 11.5 µM | 0.2% of 330,000 active | AID 504810, 2011;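 active = activity change below a set negative limit, meaning inhibition stronger than a set level, cut at about -70% in these data; inconclusive = activity change between two set negative limits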; also: % is scaled to controls: 0 for no effect and ±100 for the full control effect
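TSHR-expressing cells were treated with compounds, then stimulated with TSH at EC80 (4nM final) for 2 hours at 37 deg C. Cellular cAMP was measured by HTRF competition between lysate cAMP and cAMP-d2 for a cryptate-labelled anti-cAMP antibody.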
VDR inhibitor – Inhibitors of the vitamin D receptor (VDR): qHTS; Vitamin D3 receptor (Homo sapiens), P11473; VDR-SRC2-3 peptide fluorescence polarization, 2 h; Potency, µM, inactives show max response, negative = inhibition, hits mostly inhibitors; 0.93% of 400,000 active; also: potency is read from the fitted curve at half-maximal effect; % is scaled to controls: 0 for no effect and ±100 for the full control effect
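VDR–SRC2-3 interaction, FP format. Cmpds 23 nl via pintool, brief spin, 2 h ambient incubation.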
PLK1 PBD inh – qHTS for Inhibitors of PLK1-PDB (polo-like kinase 1 - polo-box domain): Primary Screen; Plk1 PBD binding of FITC phosphopeptide, fluorescence polarization; Potency, µM, for the others: max response, negative = inhibition, most hits filed as inhibitors; 2.8% of 360,000 active; AID 720504, 2013; also: potency is read from the fitted curve at half-maximal effect; series mostly up to about 57 µM; % is scaled to controls: 0 for no effect and ±100 for the full control effect; nearly all actives have a fitted effect of over 65% in size
Target sequence (P53350 whole entry, looked up, the tested form may be a part): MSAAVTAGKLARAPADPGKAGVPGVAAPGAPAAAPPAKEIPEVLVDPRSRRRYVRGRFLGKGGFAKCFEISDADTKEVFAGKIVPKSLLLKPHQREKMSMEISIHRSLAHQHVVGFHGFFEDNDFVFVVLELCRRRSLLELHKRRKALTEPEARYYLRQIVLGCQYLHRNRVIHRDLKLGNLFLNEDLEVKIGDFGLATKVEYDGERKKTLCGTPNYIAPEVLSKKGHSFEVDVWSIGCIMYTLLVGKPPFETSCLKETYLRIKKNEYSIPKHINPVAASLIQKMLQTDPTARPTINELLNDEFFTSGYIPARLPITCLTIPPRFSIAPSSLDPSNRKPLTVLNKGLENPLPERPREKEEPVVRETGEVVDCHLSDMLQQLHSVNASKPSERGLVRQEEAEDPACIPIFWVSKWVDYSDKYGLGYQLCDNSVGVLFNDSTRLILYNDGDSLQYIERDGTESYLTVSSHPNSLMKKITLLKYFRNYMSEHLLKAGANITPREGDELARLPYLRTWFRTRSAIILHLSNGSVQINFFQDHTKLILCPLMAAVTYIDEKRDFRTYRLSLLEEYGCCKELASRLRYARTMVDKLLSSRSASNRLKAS
Vif-APOBEC3F blk – qHTS for Inhibitors of Vif-A3F Interactions: qHTS | HeLa A3F-eYFP + Vif (tagged APOBEC3F with the HIV-1 protein that degrades it), YFP fluorescence increase | Potency, µM (titrated, usually from 46.1 µM), for inactives: at the top dose activity, negative = active | 0.2% of 390,000 active; also: potency is read from the fitted curve at half-maximal effect; % of control where 0% means no effect; nearly all actives have a fitted effect of over 65% in size
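Fluorescence increase (Ex 488/Em 500-530) after overnight compound treatment at 37 deg C flags inhibition of Vif-driven A3F-eYFP loss in stable HeLa A3F-eYFP/Vif cells seeded overnight beforehand.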
Vif-APOBEC3G blk – qHTS for Inhibitors of Vif-A3G Interactions: qHTS; AID 602310, 2012; 0.076% of 410,000 active; DNA dC->dU-editing enzyme APOBEC-3G (Homo sapiens), Q9HC16; Potency, µM (highest dose often 46.1 µM), for inactives: top-dose activity, negative = active, usual class: inhibitors; HeLa A3G-eYFP + Vif (tagged APOBEC3G with the HIV-1 protein that degrades it), YFP fluorescence, overnight; also: potency is read from the fitted curve at half-maximal effect; % is scaled to controls: 0 for no effect and ±100 for the full control effect; nearly all actives have a fitted effect of over 60% in size
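Read-out is eYFP fluorescence (Ex 488/Em 500-530) from Vif-expressing HeLa A3G-eYFP cells; more signal means A3G escaped Vif-mediated degradation. Cells plated overnight, compound pinned in, incubated overnight at 37 deg C.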
Numbers without * were called inactive; i = inactive; ? = inconclusive; · = no result shown. Unless noted, calls follow the shape of the dose curve; as a rule, active = well fitted curve in the direction sought with a large enough effect; inconclusive = small, poorly fitted or top-dose-only effect, or another doubt; inactive = no such curve, though single readings can be large; an effect the other way counts as inactive or inconclusive.

SMILES	TSHR antag	VDR inhibitor	PLK1 PBD inh	Vif-APOBEC3F blk	Vif-APOBEC3G blk
CC(=O)N1CCC2(CC1)CN(C(=O)Nc1cccc(C#N)c1)C2	·	3%	·	·	·
CN1CCN(C2=C(Cl)C(=O)C(c3cnc(N4CCCCC4)s3)=C(Cl)C2=O)CC1	1	50µM*	3.8µM*	-1%	?
CCOC(=O)c1c(C)oc2c1c(C(c1cccnc1)N1CCCCC1)c(O)c1ccccc12 (stereo not drawn)	7	-17%	12µM*	2%	0%
CSCC[C@H](NC(=O)N1CCn2c1nc1ccccc12)C(=O)NCc1ccco1	0	-16%	27µM*	5%	-7%
COC(=O)c1cc2occc2n1Cc1nc(-c2ccc(Cl)cc2)oc1C	-2	?	30µM*	-10%	-1%
CC(=O)c1ccc(OC(=O)CCc2nc3ccccc3s2)cc1	7	40µM*	?	?	1%
COCC(=O)Nc1nnc(COc2ccc(Cl)cc2)s1	9	0%	-11%	-6%	1%
Cc1ccc2nc(-c3cccc(S(=O)(=O)N4CC(C)OC(C)C4)c3)cn2c1 (stereo not drawn)	3	-29%	19µM*	-14%	3%
CCCCCCCCCCCCC/C=C/[C@@H](O)[C@H](CO)NCCCCCCCC	·	-2%	·	·	·
Cc1cc(C)cc(N(CC(=O)NCC2CCCO2)C(=O)CN2C(=O)COc3ccccc32)c1 (stereo not drawn)	6	-18%	30µM*	-4%	0%
CC(=O)Nc1ccc(S(=O)(=O)NNc2ccc([N+](=O)[O-])cc2)cc1	-9	89µM*	?	-9%	0%
CC1(C(=O)OCC(=O)Nc2ccc(C(N)=O)cc2)CC1(Cl)Cl (stereo not drawn)	5	0%	4%	3%	5%
Cc1cc2oc(=O)cc(CSc3nnc(C)n3N)c2cc1C(C)C	4	20%	-15%	4%	1%
CC(C)=CC(=O)Oc1ccc(C(=O)N(C)c2ccccc2I)cc1	·	-22%	·	·	2%
Cc1nc2ccn(Cc3ccco3)c(=O)c2cc1C(=O)N1CCN(c2ccccc2F)CC1	·	-1%	·	-8%	0%
COc1ccc(C2C(C(C)=O)=C(C)N=c3s/c(=C/c4ccc5c(c4)OCO5)c(=O)n32)cc1 (stereo not drawn)	9	·	·	·	·
Cn1c(=S)[nH]c2cc(C(=O)N3CCN(C(=O)c4ccccc4)CC3)ccc2c1=O	·	-8%	·	·	·
COc1ccc(N2CCN(C(=O)c3ccc(-c4nc(COc5ccccc5)c(C)o4)cc3)CC2)cc1	·	3%	·	2%	5%
CC(Sc1nnc(-c2ccccc2)n1C)C(=O)NCc1ccco1 (stereo not drawn)	·	·	·	·	2%
COc1cc(C)c(C(=O)Oc2cc(C)c(C(=O)O)c(O)c2C)c(O)c1C(=O)O	-4	-9%	-5%	2%	-4%
O=C(c1coc2ccccc2c1=O)N1CCN(c2cccc(C(F)(F)F)c2)CC1	17	8%	0%	-1%	0%
CC(C)=C1C2CCC1C(C(=O)Nc1sc(C)c(-c3ccc(C(C)C)cc3)c1C(N)=O)C2C(=O)O (stereo not drawn)	4	-13%	30µM*	-15%	-9%
Nc1nc(=S)[nH]c(N)c1N	·	·	·	·	1%
C[C@H]([C@H](C)N1CC(=O)NC(=O)C1)N1CC(=O)NC(=O)C1	·	45µM*	·	·	·
O=C(c1ccco1)N1CCN(C/C=C/c2ccccc2)CC1	-1	-10%	30µM*	11%	2%
SMILES	TSHR antag	VDR inhibitor	PLK1 PBD inh	Vif-APOBEC3F blk	Vif-APOBEC3G blk
CC1(CCc2ccc3c(c2)OCO3)NC(=O)c2ccccc2N1 (stereo not drawn)	-5	?	8.4µM*	-19%	-2%
COC(=O)N[C@@H](/C=C/c1ccccc1)/C(C(=O)OC)=C(\C)NCc1ccccc1	·	-19%	·	·	·
C[Se]CC[C@H](N)C(=O)O	·	20%	·	·	·
Cc1ccc(CN2C(=O)C3(c4ccccc42)N(c2cccc(F)c2)C(=O)CS3(=O)=O)cc1 (stereo not drawn)	·	2%	·	1%	-1%
Cc1ccc2nc(-c3cccc(S(=O)(=O)N4CCCC4)c3)cn2c1	-6	1%	-3%	-3%	7%
O=C(CSc1ccc2nnc(CCNS(=O)(=O)c3ccccc3)n2n1)Nc1ccccc1C(F)(F)F	·	7%	·	0%	-4%
CCC(C(=O)Nc1cc(-c2nc3cccnc3s2)ccc1C)c1ccccc1 (stereo not drawn)	·	12%	·	-2%	-2%
Cc1ccc(-n2nc(C)c(Sc3ccccc3[N+](=O)[O-])c2N)cc1	10	?	2.4µM*	2%	5%
O/C(=C\c1nc2ccccc2nc1/C=C(\O)c1ccccc1)c1ccccc1	-17	79µM*	?	?	-7%
CCCCN(CC)C(=O)c1cc2c(=O)n3cccc(C)c3nc2s1	-7	-29%	17µM*	1%	-5%
CC(C)(C)OC(=O)NCCCCC1=CC2=CC(=O)C(C)(OC(=O)CCc3ccccc3)C(=O)C2=CO1 (stereo not drawn)	·	4%	·	·	·
CCc1ccc(C2c3c(-c4ccccc4O)n[nH]c3C(=O)N2Cc2ccncc2)cc1 (stereo not drawn)	·	23%	·	3%	-14%
CCOC(=O)c1c(NC(=O)c2cc(CC)on2)sc(C)c1C	·	79µM*	·	-1%	-5%
Cc1nc(NCCc2ccccc2)sc1C(=O)N(C)C	3	-26%	19µM*	2%	-3%
CCOc1ccc(NC(=O)CN2C(=O)C(c3ccccc3)=NC23CCCCCC3)cc1	·	7%	·	·	·
CCOC(=O)c1cc(-c2ccccc2)sc1N	3	?	12µM*	-2%	-3%
COc1cc2c(C(=O)Nc3cc(OC)c(OC)c(OC)c3)cn(C)c(=O)c2cc1OC	·	-1%	·	-4%	-5%
O=C(CCc1ccccc1)NC(NC(=S)Nc1ccc(Cl)cc1)C(Cl)(Cl)Cl (stereo not drawn)	-22	0%	30µM*	8%	0%
O=c1cc2nc(-c3ccccc3)nc(SCc3cccc(Br)c3)n2[nH]1	·	3%	·	?	1%
CNCc1cn2cc(Cl)ccc2n1	-8	-20%	27µM*	-12%	0%
Cc1csc(NC(=O)COc2ccc3c(C)cc(=O)oc3c2)n1	-3	-7%	-4%	-9%	-1%
CC(=O)Nc1ccc(SCC(CC(C)C)N2CCN(CCc3ccccc3)CCC2=O)cc1 (stereo not drawn)	·	?	·	·	1%
O=C(O)[C@@H]1CN[C@@H](C(=O)O)C1	·	1%	·	·	·
CCOc1cc(/C=C2\C(=O)N(CCC#N)N=C2C)ccc1OCC(N)=O	-1	-5%	19µM*	-1%	2%

Screens: PubChem BioAssay, National Center for Advancing Translational Sciences (NCATS)
